{
  "source": "the supplement of paper PMC9262897",
  "about": "“Low-cost anti-mycobacterial drug discovery using engineered E. coli” (Nature Communications, 2022)",
  "note": "Counter-ions that a name gives are not always drawn. ± gives the standard deviation of the averaged measurements.",
  "data": [
    {"tested_on": "E. coli TESEC Mtb Alr", "assay": "growth (OD600 after 10 h); higher = more growth (less inhibition)", "details": "arabinose 10000 nM; compound 0.1 mM; raw OD600 reference: median of DMSO wells 0.264, cell-free background 0.041", "protocol": "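TESEC Mtb Alr E. coli, or the Alr+ wild-type control, in 384-well plates with Prestwick library compounds at 0.1 mM and 1% DMSO, across arabinose induction levels of 1E3 to 1E7 nM. Growth is read as OD600 after 10 h at 37 °C in triplicate biological replicates.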", "values": [
      {"smiles": "CC(N)C(O)c1ccccc1", "note": "(centres undefined) [Phenylpropanolamine hydrochloride]", "growth": "0.254 ± 0.0066"},
      {"smiles": "CC[C@@]1([C@@H]2O[C@@H]([C@H]3O[C@@](O)(CO)[C@H](C)C[C@@H]3C)C[C@@H]2C)CC[C@H]([C@]2(C)CC[C@]3(C[C@H](O)[C@@H](C)[C@@H]([C@@H](C)[C@@H](OC)[C@H](C)C(=O)O)O3)O2)O1", "note": "[Monensin sodium salt]", "growth": "0.264 ± 0.0038"},
      {"smiles": "CC(C)[N+](C)(CCC(C(N)=O)(c1ccccc1)c1ccccc1)C(C)C", "note": "[Isopropamide iodide]", "growth": "0.248 ± 0.0032"},
      {"smiles": "CN1C[C@H](C(=O)N[C@]2(C)O[C@@]3(O)[C@@H]4CCCN4C(=O)[C@H](Cc4ccccc4)N3C2=O)C[C@@H]2c3cccc4[nH]cc(c34)C[C@H]21", "note": "[Dihydroergotamine tartrate]", "growth": "0.0692 ± 0.001"},
      {"smiles": "CN1[C@@H]2C[C@@H](OC(=O)[C@H](CO)c3ccccc3)C[C@H]1[C@@H]1O[C@@H]12", "note": "[Scopolamine hydrochloride]", "growth": "0.292 ± 0.011"},
      {"smiles": "CN1[C@@H]2CC[C@H]1C[C@@H](OC(=O)[C@H](CO)c1ccccc1)C2", "note": "[Hyoscyamine (L)]", "growth": "0.272 ± 0.0055"},
      {"smiles": "CN(C)C(=O)Oc1ccc[n+](C)c1", "note": "[Pyridostigmine iodide]", "growth": "0.25 ± 0.0086"},
      {"smiles": "CC[N+]1(C)CCCC(OC(=O)C(O)(c2ccccc2)c2ccccc2)C1", "note": "(centres undefined) [Pipenzolate bromide]", "growth": "0.258 ± 0.012"},
      {"smiles": "CC(Cc1ccccc1)NCCC(c1ccccc1)c1ccccc1", "note": "(centres undefined) [Prenylamine lactate]", "growth": "0.0394 ± 0.0001"},
      {"smiles": "C#C[C@]1(O)CC[C@H]2[C@@H]3CCC4=CC(=O)CC[C@]4(C)[C@H]3CC[C@@]21C", "note": "[Ethisterone]", "growth": "0.2589 ± 0.0022"},
      {"smiles": "CCNCC(O)c1cccc(O)c1", "note": "(centres undefined) [Etilefrine hydrochloride]", "growth": "0.261 ± 0.012"},
      {"smiles": "COc1cccc(C2(O)CCCCC2CN(C)C)c1", "note": "(centres undefined) [Tramadol hydrochloride]", "growth": "0.271 ± 0.0049"},
      {"smiles": "C=CCN1CC[C@]23c4c5ccc(O)c4O[C@H]2C(=O)CC[C@@]3(O)[C@H]1C5", "note": "[Naloxone hydrochloride]", "growth": "0.27 ± 0.016"},
      {"smiles": "O=c1[nH]c2ccccc2n1C1CCN(CCCC(c2ccc(F)cc2)c2ccc(F)cc2)CC1", "note": "[Pimozide]", "growth": "0.2629 ± 0.0026"},
      {"smiles": "CC[C@@H](CO)NC(=O)[C@@H]1C=C2c3cccc4[nH]cc(c34)C[C@H]2N(C)C1", "note": "[Methylergometrine maleate]", "growth": "0.207 ± 0.0073"},
      {"smiles": "C[C@]12Cc3c[nH]nc3C[C@@H]1CC[C@@H]1[C@@H]2CC[C@@]2(C)[C@H]1CC[C@]2(C)O", "note": "[Stanozolol]", "growth": "0.245 ± 0.0053"},
      {"smiles": "CN1CCC2(C)c3cc(O)ccc3N(C)C12", "note": "(single isomer, unassigned; (-)) [(-)-Eseroline fumarate salt]", "growth": "0.306 ± 0.0086"},
      {"smiles": "C[C@@H]1O[C@@H](O[C@@H]2C=C3CC[C@@H]4[C@H](CC[C@]5(C)[C@@H](c6ccc(=O)oc6)CC[C@]45O)[C@@]3(C)CC2)[C@H](O)[C@H](O)[C@H]1O", "note": "[Proscillaridin A]", "growth": "0.256 ± 0.016"},
      {"smiles": "COc1ccc(CN2CCNCC2)c(OC)c1OC", "note": "[Trimetazidine dihydrochloride]", "growth": "0.268 ± 0.0047"},
      {"smiles": "C[N+]1(C)CCOC(O)(c2ccc(-c3ccc(C4(O)C[N+](C)(C)CCO4)cc3)cc2)C1", "note": "(centres undefined) [Hemicholinium bromide]", "growth": "0.276 ± 0.0044"},
      {"smiles": "OC(c1ccccc1)(c1ccccc1)C1CCNCC1", "note": "[Azacyclonol]", "growth": "0.269 ± 0.0093"},
      {"smiles": "CCN(C(C)=O)c1cccc(-c2ccnc3c(C#N)cnn23)c1", "note": "[Zaleplon]", "growth": "0.238 ± 0.004"},
      {"smiles": "Cc1cc(C(C#N)c2ccc(Cl)cc2)c(Cl)cc1NC(=O)c1cc(I)cc(I)c1O", "note": "(centres undefined) [Closantel]", "growth": "0.0425 ± 0.0013"},
      {"smiles": "C[C@]12CC[C@H](O)C[C@H]1CC[C@@H]1[C@@H]2C[C@@H](O)[C@]2(C)[C@@H](C3=CC(=O)OC3)CC[C@]12O", "note": "[Digoxigenin]", "growth": "0.257 ± 0.0041"},
      {"smiles": "COc1cc2c(c(OC)c1OC)-c1ccc(OC)c(=O)cc1[C@@H](NC(C)=O)CC2", "note": "[Colchicine]", "growth": "0.267 ± 0.0042"},
      {"smiles": "C=C1C[C@@H]2[C@H](CC[C@]3(C)C(=O)CC[C@@H]23)[C@@]2(C)C=CC(=O)C=C12", "note": "[Exemestane]", "growth": "0.165 ± 0.0017"},
      {"smiles": "C=C1CC[C@@]2(O)[C@H]3Cc4ccc(O)c5c4[C@@]2(CCN3CC2CC2)[C@H]1O5", "note": "[Nalmefene hydrochloride]", "growth": "0.274 ± 0.0086"},
      {"smiles": "C[N+](C)(C)CCCCCCCCCC[N+](C)(C)C", "note": "[Decamethonium bromide]", "growth": "0.2525 ± 0.0016"},
      {"smiles": "CCn1cc(C(=O)O)c(=O)c2cc3c(cc21)OCO3", "note": "[Oxolinic acid]", "growth": "0.0509 ± 0.00026"},
      {"smiles": "O=P1(N(CCCl)CCCl)NCCCO1", "note": "(centres undefined) [Cyclophosphamide]", "growth": "0.276 ± 0.0047"},
      {"smiles": "CC(CCc1ccccc1)NC(C)C(O)c1ccc(O)cc1", "note": "(centres undefined) [Nylidrin]", "growth": "0.285 ± 0.013"},
      {"smiles": "NCCCNCCSP(=O)(O)O", "note": "[Amifostine]", "growth": "0.273 ± 0.0058"},
      {"smiles": "CCC1(c2ccc(N)cc2)CCC(=O)NC1=O", "note": "(centres undefined) [Glutethimide, para-amino]", "growth": "0.251 ± 0.01"},
      {"smiles": "CCN(CC)C(C)C(=O)c1ccccc1", "note": "(centres undefined) [Amfepramone hydrochloride]", "growth": "0.261 ± 0.014"},
      {"smiles": "C=C(C)[C@@H]1[C@H]2OC(=O)[C@@H]1[C@]1(O)C[C@H]3O[C@]34C(=O)O[C@H]2[C@]14C", "note": "[Picrotoxinin]", "growth": "0.2631 ± 0.002"},
      {"smiles": "CC1C=CC=CCCC=CC=CC=CC=CC(OC2OC(C)C(O)C(N)C2O)CC2OC(O)(CC(O)C(O)CCC(O)CC(O)CC(O)CC(=O)OC(C)C(C)C1O)CC(O)C2C(=O)O", "note": "(centres undefined) [Nystatine]", "growth": "0.2338 ± 0.0013"},
      {"smiles": "CC(C)CC(N(C)C)C1(c2ccc(Cl)cc2)CCC1", "note": "(centres undefined) [Sibutramine HCl]", "growth": "0.269 ± 0.0079"},
      {"smiles": "CCC1(CC)C(=O)C=CNC1=O", "note": "[Pyrithyldione]", "growth": "0.289 ± 0.0059"},
      {"smiles": "CCN(C)C(=O)Oc1cccc([C@H](C)N(C)C)c1", "note": "[Rivastigmine]", "growth": "0.302 ± 0.0098"}
    ]}
  ]
}
